The record followed here is PubChem BioAssay AID1851 (National Center for Advancing Translational Sciences (NCATS), 2009).

SMILES strings stand for the structures. “And” between values parts separate entries of the source, which are not always exact repeats. Identical values can stand only once. About 4,000 (25%) of roughly 16,000 compounds were called active. Another 26% or so got no clear call; they are omitted. The call rests on the fitted dose curve; in most records, active means well fitted curve in the direction sought with a large enough effect; inconclusive means small, poorly fitted or top-dose-only effect, or effect the other way; inactive means no such curve, though single readings can be large or run the other way. These entries were drawn from the full list. Some compounds were tested as several samples or in several runs, with calls that do not always agree.
On the % scale 0 is the no-effect control and ±100 the full control effect.

For this experiment, the target named is Cytochrome P450 2C9 (Homo sapiens) (UniProt P11712). As to the kind of experiment: Cytochrome panel assay with activity outcomes. The note with it: recombinant CYP, pro-luciferin dealkylation, luminescence, p450-cyp2c9; series mostly up to 57.1 µM.
Sequence of Cytochrome P450 2C9 (Homo sapiens) (P11712 whole entry, looked up): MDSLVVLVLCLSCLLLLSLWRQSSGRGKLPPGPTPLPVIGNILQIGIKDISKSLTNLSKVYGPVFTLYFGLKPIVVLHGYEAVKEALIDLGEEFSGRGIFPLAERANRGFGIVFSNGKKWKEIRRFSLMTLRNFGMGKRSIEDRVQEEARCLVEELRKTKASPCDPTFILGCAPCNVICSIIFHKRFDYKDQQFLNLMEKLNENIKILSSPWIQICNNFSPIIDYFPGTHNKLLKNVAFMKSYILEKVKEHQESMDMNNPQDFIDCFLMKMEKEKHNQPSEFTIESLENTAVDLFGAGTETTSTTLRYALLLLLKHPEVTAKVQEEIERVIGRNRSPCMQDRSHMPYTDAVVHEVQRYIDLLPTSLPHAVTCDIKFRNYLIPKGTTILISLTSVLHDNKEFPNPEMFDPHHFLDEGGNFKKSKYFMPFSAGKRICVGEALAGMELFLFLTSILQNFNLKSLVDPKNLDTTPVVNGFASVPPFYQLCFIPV
Turning to `O=C(NCc1ccccc1)C(c1cccs1)N(Cc1cccs1)C(=O)c1cnccn1` (centres undefined), the AC50 (usually the concentration giving half of the maximal activity seen) is 15.8 µM (active). On the same count and under the same terms, the value for `O=C(O)C1=CCNCC1` was “inactive”. In the case of `COc1cccc([C@H]2Oc3ccc(OC)cc3/C(=N\OC[C@@H](O)[C@@H]3O[C@@H]4OC(C)(C)O[C@@H]4[C@H]3O)[C@@H]2O)c1`, the activity, negative = inhibition is -20.5% [at 11.4 µM] (inactive).

Turning to `C[C@H]1C[C@H]2[C@H]3CCC4=CC(=O)C=C[C@@]4(C)[C@]3(F)[C@H](O)C[C@]2(C)[C@@]1(O)C(=O)COP(=O)(O)O`, the activity, negative = inhibition is 23.1% [at 11.4 µM] (inactive). Consider `Cc1ccc(NC(=O)N/C=C/c2ccco2)cc1C`, for which the AC50 is 15.8 µM (active).

In the case of `CCOC(=O)CCCc1c[nH]c2ccccc12`, the AC50 was 7.94 µM (active). As for `Cc1ccc(NC(=O)c2cc(Cl)nc3ccccc23)cc1`, the AC50 result is “inactive”. Regarding `CCCS(=O)(=O)N1CCCC(C(=O)NCCN(C)Cc2ccccc2)C1` (centres undefined), the AC50 entry was “inactive”. With `CCc1c(O)c2c(c(O)c1C(C)=O)C(=O)c1c(cc(O)c(C(=O)O)c1C(=O)O)C2=O`, the activity, negative = inhibition is -13.4% [at 11.4 µM] (inactive). Take `CC(=O)c1cc2ccccc2oc1=O`: the activity, negative = inhibition is 2.93% [at 25.6 µM] (inactive).

For `C/C(CCN1CCc2nc(-c3ccccc3)c(-c3ccccc3)cc2C1)=N\O[C@@H](C)c1cn([C@H](CO)Cc2ccccc2)nn1`, the activity, negative = inhibition was -23.3% [at 11.4 µM] (inactive). Regarding `N=C(N)C(N=Nc1ccccc1)C(=N)N` (centres undefined), the activity, negative = inhibition was 11.9% [at 11.4 µM] (inactive). As for `COc1cccc(/C=N/NC(=O)c2c(-c3ccccc3)noc2C)c1`, the AC50 is 3.55 µM (active). Still for that read-out and setting: the value for `O=C1c2ccccc2S(=O)(=O)N1CCCCN1CCN(c2ncccn2)CC1` was “inactive”; that for `C[C@@H]1CCc2cc(F)cc3c(=O)c(C(=O)O)cn1c23` was “inactive”. Regarding `O=C(Nc1ccccc1C(=O)NCC1CCCO1)c1ccc(Cl)cc1Cl` (centres undefined), the AC50 was 10 µM (active).

With `COC(=O)[C@@]1(Cc2ccc(F)cc2)[C@H]2c3cc(C(=O)N(C)C)n(Cc4ccc(C)o4)c3C[C@H]2CN1C(=O)c1ccccc1`, the AC50 is 10 µM (active). For `CCOc1ccc(C(=O)CCC(=O)O)cc1`, the AC50 entry is “inactive”.

Consider `CC1(C)O[C@H]2C[C@@H]3[C@H]4CCC5=CC(=O)CC[C@@]5(C)[C@]4(F)[C@@H](O)C[C@@]3(C)[C@@]2(C(=O)CCl)O1`, for which the AC50 entry was “inactive”. `CCOc1ccc(Cl)cc1CNCCNCCO`: the AC50 entry is “inactive”. For the compound `CC(=O)N[C@@H](CC(=O)O)C(=O)O`, the AC50 entry is “inactive”. On to `O=C(Nc1cnn(Cc2ccc(Cl)cc2Cl)c1)c1cc(-c2cccs2)on1`, for which the AC50 was 8.91 µM (active). The same measure, in the same setting: the value for `O[C@H](CN1CCN(c2cccc(Cl)c2)CC1)C(c1ccccc1)c1ccccc1` was “inactive”; that for `NC[C@H](O)C1CCCCCCC1` was “inactive”. Regarding `CC(=O)c1c(C(C)=O)c(C)n(NC(=O)c2ccncc2)c1C`, the AC50 was 1.58 µM (active). Same read-out and setting: the result for `COc1cccc(Cn2c(=O)c(-c3cccs3)nc3cncnc32)c1` reads 2.51 µM (active). As for `CN(C(=S)NC(=O)c1ccccc1Br)C1CCCCC1`, the AC50 result was “inactive”. Same read-out and setting: the value for `Cc1onc(-c2ccccc2)c1C(=O)NCCc1c[nH]c2ccccc12` was 3.98 µM (active); that for `c1ccc([C@@H]2CN3CCSC3=N2)cc1` was “inactive”. The same measure, in the same setting: the value for `COCCNC(=O)CCCCCn1c(=S)[nH]c2ccccc2c1=O` was “inactive”; that for `CNC(=O)[C@H](C)[C@H]1C[C@]1(C)[C@H](NC(=O)OCc1ccccc1)c1ccccc1` was 10 µM (active). Regarding `Cc1ccc(NCC(=O)N/N=C/c2ccc(OC(=O)c3ccco3)cc2)cc1`, the AC50 was 8.91 µM (active). In the case of `CN1CCN(c2ncncc2-c2ccc(C(=O)N(C)C)cc2)CC1`, the activity, negative = inhibition is 16.3% [at 2.29 µM] (inactive). The same measure, in the same setting: the value for `O=C(O)c1cc2c(cc1S(=O)(=O)O)[C@H]1[C@@H]([C@H]3[C@H]2[C@@]2(Cl)C(Cl)=C(Cl)[C@]3(Cl)C2(Cl)Cl)[C@]2(Cl)C(Cl)=C(Cl)[C@@]1(Cl)C2(Cl)Cl` was -16.9% [at 11.4 µM] (inactive). With `COc1cccc(-c2nccc(NCc3cccs3)n2)c1`, the activity, negative = inhibition is -26.6% [at 2.29 µM] (inactive). With `O=C(NCc1ccco1)Nc1cccs1`, the AC50 is 11.2 µM (active). Same read-out and setting: the result for `CC1(C)CC(=O)c2cnc(N)nc2C1` reads “inactive”; that for `COc1ccc2[nH]cc(CCNc3ncnc4ccc(-c5ccc6c(c5)OCO6)cc34)c2c1`, 0.126 µM (active). `CCOc1cc(S(=O)(=O)N(Cc2ccccc2)Cc2ccccc2)c(OCC)cc1-n1cnnn1`: the AC50 was 7.94 µM (active). The same measure, in the same setting: the result for `COC(=O)N1CCC2(CCN(Cc3ccccc3OC)CC2)CC1` reads “inactive”. For `O=C(O)C1=C/C(=C(/c2ccccc2)c2cc(C(=O)O)c(O)c3ccccc23)c2ccccc2C1=O`, the activity, negative = inhibition was 1.25% [at 11.4 µM] (inactive) and -1.88% [at 11.4 µM] (inactive). The same measure, in the same setting: the result for `CN(C)CCCn1c2ccccc2c2cnccc21` reads 4.43% [at 11.4 µM] (inactive). For `CCCCOC(=O)NS(=O)(=O)c1sc(CC(C)C)cc1-c1ccc(Cn2c(CC)nc3c(C)cc(C)nc32)cc1`, the AC50 was 12.6 µM (active). Take `N[C@H](C(=O)O)[C@H](N)C(=O)O`: the activity, negative = inhibition is 17.2% [at 11.4 µM] (inactive).

As to `O=C1[C@H]2[C@H]3[C@H](O)[C@H](O)C/C(=N/OCc4ccccc4)[C@H]3CC[C@@H]2C(=O)N1C[C@@H]1CCCO1`, the activity, negative = inhibition is -4.81% [at 11.4 µM] (inactive).

With `O=C(OCCN1CCCCC1)c1c[nH]c2ccccc12`, the AC50 entry is “inactive and 2 µM (active)”. For `COc1cc(C)cc(OC)c1/C=C\C(=O)O`, the activity, negative = inhibition was -15.8% [at 11.4 µM] (inactive). Regarding `COc1ncc2nc(-c3ccc(F)cc3)c(=O)n(C)c2n1`, the AC50 result was “inactive”.

As for `Nc1nc(Br)c2c(F)cccc2c1-c1ccc(F)cc1`, the half-maximal activity concentration (AC50) was 2.51 µM (active). Same read-out and setting: the result for `CC(C)C[C@H](NC(=O)[C@@H](O)[C@@H](N)Cc1ccccc1)C(=O)O` reads “inactive”.

Consider `CC(N)=NCCCC[C@H](N)C(=O)O`, for which the AC50 result is “inactive”. On the same count and under the same terms, the result for `Cc1nc2ncnn2c(C)c1CCC(=O)NCc1ccccc1` reads “inactive”; that for `CC(C)(C)NC(=O)CN(Cc1cccs1)C(=O)CCC(=O)Nc1nccs1`, “inactive”. In the case of `O=C(O)[C@@H](O)[C@@H](O)[C@@H](O)[C@@H](O)C(=O)O` (tested in a mixture with another compound), the activity, negative = inhibition was -19.4% [at 25.6 µM] (inactive). Take `CCNc1ncc2nc(-c3cc(F)cc(F)c3)c(=O)n(CCC#N)c2n1`: the AC50 result was “inactive”. Same read-out and setting: the value for `CCCCN(CC)C(=O)Cc1ccccc1OC` was “inactive”; that for `C/C(=N\OC(=O)c1ccccc1)c1cc(-c2ccc(Cl)cc2)no1` was “inactive”; that for `COc1cc(C(=O)NC(=S)Nc2cccc(-c3cc4ccccc4oc3=O)c2)cc(OC)c1OC` was 3.55 µM (active).

`Cc1ccc(SCCNC(=O)c2ccc(C)c(S(=O)(=O)Nc3ccccc3C)c2)cc1`: the AC50 was 4.47 µM (active).

Regarding `Cn1c(=O)c(-c2ccc(F)cc2)nc2cnc(Oc3ccccc3)nc21`, the AC50 result was “inactive”. Regarding `N#Cc1ccc(CN2CCC3(CC2)CCN(C(=O)c2cc(C(F)(F)F)cc(C(F)(F)F)c2)CC3)cc1`, the AC50 entry was “inactive”. Consider `COc1ccc(CCNC(=O)c2ccc3c(=O)n(Cc4ccco4)c(=S)[nH]c3c2)cc1OC`, for which the AC50 was 4.47 µM (active). On to `O=C(NNS(=O)(=O)c1cc(Cl)cc(Cl)c1)c1sccc1-n1cccc1`, for which the AC50 is 0.126 µM (active). Regarding `Cc1nnc(SCC2=C(C(=O)O)N3C(=O)[C@@H](NC(=O)Cn4cnnn4)[C@@H]3SC2)s1`, the AC50 entry was “inactive”. In the case of `CCc1ccc(N2CC(C(=O)NC3=NCCS3)CC2=O)cc1` (centres undefined), the concentration at half-maximal activity (AC50) is 12.6 µM (active). On to `Clc1ccccc1-c1cc(NCc2ccccc2)ncn1`, for which the activity, negative = inhibition is 4.07% [at 2.29 µM] (inactive).

For the compound `CCOc1cc(NC(=O)c2ccccc2[N+](=O)[O-])c(OCC)cc1NC(=O)CC(C)C`, the AC50 result was “inactive”. On the same count and under the same terms, the result for `COc1ccc2ccccc2c1/C=C\C(=O)c1ccccc1` reads 1.26 µM (active). Turning to `C=CCn1cc(Cl)c(=O)n(CC=C)c1=O`, the AC50 result is “inactive”.

Regarding `CC1CCCC(C)N1C(=O)c1ccccc1Nc1ccc(SC(F)F)cc1` (centres undefined), the AC50 is 7.08 µM (active). `CCOC(=O)c1c(C)oc2c1cc(O)c1ccccc12`: the AC50 was 1.12 µM (active). Turning to `Fc1ccc(Nc2ccnc(-c3ccoc3)n2)cc1`, the activity, negative = inhibition is 9.66% [at 2.29 µM] (inactive). `COc1ccc(NC(=O)N2CCCC3(CCN(S(C)(=O)=O)CC3)C2)cc1`: the AC50 result was “inactive”.

With `NC(N)=NC[C@@H]1CCCCCCN1`, the activity, negative = inhibition is 3.41% [at 11.4 µM] (inactive). Regarding `COc1ccc(C(=O)NC(=S)NC(C)C)cc1Br`, the AC50 entry was “inactive”. As for `c1ccn(-c2ccc(N3CCOCC3)cc2)c1`, the AC50 entry was “inactive”. Consider `C/C(CCN1CCCc2nc(C)c(C)cc21)=N\OC[C@@H](C)[C@H](OCc1ccccc1)C(C)C`, for which the activity, negative = inhibition is 24.5% [at 11.4 µM] (inactive). Take `FC(F)(F)c1ccc(N2CCN(c3cc(-c4ccccc4)nc4ncnn34)CC2)nc1`: the AC50 was 2.24 µM (active). `O=C(c1cnccn1)N1CCC2(CCN(Cc3nccs3)CC2)CC1`: the AC50 entry was “inactive”. Same read-out and setting: the result for `CC1CCc2cc(F)ccc2N1C(=O)CSc1nnc2c(n1)[nH]c1ccc(F)cc12` (centres undefined) reads 1.78 µM (active). `CCOC(=O)c1oc2ccccc2c1NC(=O)c1ccc2c(c1)OCO2`: the AC50 entry is “inactive”. For the compound `CN(C)CCCN=c1c2ccccc2n(C)c2[nH]c(=O)n(C)c(=O)c12`, the activity, negative = inhibition is -3.97% [at 11.4 µM] (inactive).

Take `Cc1cnc(CNc2ccnc(-c3cccc(NS(C)(=O)=O)c3)n2)cn1`: the activity, negative = inhibition is 16.8% [at 2.29 µM] (inactive). Take `O=C(Nc1nc(-c2ccccc2)cs1)c1cccc([N+](=O)[O-])c1`: the AC50 is 7.08 µM (active).

For the compound `CC1CCN(c2ccccc2NC(=S)NC(=O)c2cccs2)CC1`, the AC50 was 5.01 µM (active).

For the compound `CC[N+](CC)(CC)CC`, the AC50 result is “inactive”.

As to `Oc1ccccc1CNn1cnnc1`, the AC50 result is “inactive”. Same read-out and setting: the value for `Cc1ccc(NC(=O)c2c(C(F)(F)F)nn(C)c2SCc2cccc(C(F)(F)F)c2)cc1C` was 0.891 µM (active); that for `Cc1ccc(S(=O)(=O)N2CCN(C(=O)CN3CCN(C)CC3)C2)cc1` was “inactive”; that for `CCc1ccc(C2=Nn3c(nnc3-c3cccs3)SC2)cc1` was 7.08 µM (active). On the same count and under the same terms, the value for `COc1ccc(NC(=O)N2CCC3(CC2)CCN(C(=O)c2csnn2)CC3)cc1` was “inactive”. Still for that read-out and setting: the value for `CC(C)CN(CC(C)C)C1=N/C(=C\c2ccco2)C(=O)N1c1ccccc1` was 3.98 µM (active); that for `CC(=O)N1CCC2(CCCN(C(=O)Nc3cccc(F)c3)C2)CC1` was “inactive”; that for `CCOC(=O)c1cc(C(=O)OCC)cc(-n2cc(O)c(C(=O)OCC)n2)c1` was “inactive”.
